In PubChem BioAssay (EPA / NIEHS):
The source made the active and inactive calls. How the source made its calls: active means hit-call score of the fitted dose curve at least 0.9, where 1 is the maximum; inactive means score below 0.9.

Legend:
[1] = BSK_hDFCGF_SRB: Viability Assessment in the BioMAP Diversity Plus: hDFCGF Assay (AID 2283061); conditions: primary human foreskin fibroblasts;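 further: cells exposed to compound for 24 h before the read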
How it was run: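 Human foreskin primary fibroblasts were treated with compound and assessed 24 h after dosing. Total protein was measured by sulforhodamine B staining (0.1% SRB after 10% TCA fixation, 560 nm read) as a cytotoxicity marker, with bidirectional fitting against DMSO baseline.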

[2] = read-out: TIMP metallopeptidase inhibitor 1 (TIMP1), TIMP1 (gene 7076); assay: BSK_hDFCGF_TIMP1: BioMAP Diversity Plus: hDFCGF Assay for TIMP metallopeptidase inhibitor 1 (TIMP1) Biomarker Activity (AID 2283062); conditions: primary human foreskin fibroblasts; actives raise or lower the signal
How it was run: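 Primary human foreskin fibroblasts in the hDFCGF system were dosed with compound for 24 h, then TIMP-1 was measured by ELISA. Activity was fitted bidirectionally relative to DMSO control; parallel SRB staining assessed cytotoxicity.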

[3] = read-out: Monokine induced gamma interferon (MIG), CXCL9 (gene 4283); assay: BSK_hDFCGF_MIG: BioMAP Diversity Plus: hDFCGF Assay for Monokine induced gamma interferon (MIG) Biomarker Activity (AID 2283063); conditions: primary human foreskin fibroblasts; actives raise or lower the signal
How it was run: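 ELISA read-out of MIG from primary human dermal fibroblasts 24 h post-dosing. Gain or loss of signal fitted bidirectionally, DMSO as baseline.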

[4] = read-out: Matrix Metallopeptidase 1 (MMP1), MMP1 (gene 4312); assay: BSK_hDFCGF_MMP1: BioMAP Diversity Plus: hDFCGF Assay for Matrix Metallopeptidase 1 (MMP1) Biomarker Activity (AID 2283064); conditions: primary human foreskin fibroblasts; actives raise or lower the signal
How it was run: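 ELISA read-out of MMP1 from human foreskin fibroblasts (primary skin cells), 24 h post-dose. Gain or loss of signal was fitted bidirectionally versus DMSO negative control; cytotoxicity was checked by SRB in parallel cultures.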

[5] = read-out: Plasminogen activator inhibitor-1 (PAI1), SERPINE1 (gene 5054); assay: BSK_hDFCGF_PAI1: BioMAP Diversity Plus: hDFCGF Assay for Plasminogen activator inhibitor-1 (PAI1) Biomarker Activity (AID 2283066); conditions: primary human foreskin fibroblasts; actives raise or lower the signal
How it was run: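 PAI-1 levels in human dermal foreskin fibroblasts were quantified by ELISA 24 h after dosing, with gain or loss analysed against DMSO. Overt cytotoxicity was checked by sulforhodamine B total-protein staining in parallel cultures.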

[6] = read-out: Intercellular Adhesion Molecule 1 (ICAM1), ICAM1 (gene 3383); assay: BSK_KF3CT_ICAM1: BioMAP Diversity Plus: KF3CT Assay for Intercellular Adhesion Molecule 1 (ICAM1) Biomarker Activity (AID 2283067); conditions: primary human keratinocytes with fibroblasts; actives raise or lower the signal
How it was run: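 Human keratinocyte plus foreskin fibroblast primary co-culture was exposed to chemical for 24 h. ICAM-1 was then quantified by ELISA, and the data were fit bidirectionally against DMSO as the negative control and baseline.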

[7] = read-out: Interferon-gamma inducible Protein 10 (IP10), CXCL10 (gene 3627); assay: BSK_KF3CT_IP10: BioMAP Diversity Plus: KF3CT Assay for Interferon-gamma inducible Protein 10 (IP10) Biomarker Activity (AID 2283068); conditions: primary human keratinocytes with fibroblasts; actives raise or lower the signal
How it was run: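 Human keratinocyte plus foreskin fibroblast primary co-culture exposed to test chemical for 24 h; IP-10 measured by ELISA. Concentration-response fitted bidirectionally against DMSO control as baseline.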

[8] = BSK_KF3CT_SRB: Viability Assessment in the BioMAP Diversity Plus: KF3CT Assay (AID 2283069); conditions: primary human keratinocytes with fibroblasts;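 further: fitted for both signal gain and loss against DMSO baseline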
How it was run: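 SRB read-out at 560 nm (0.1% stain, TCA-fixed cells) gauges overt cytotoxicity in a human skin keratinocyte–fibroblast co-culture 24 h post-dosing. Signal change was fitted bidirectionally relative to DMSO control.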

[9] = read-out: Interleukin-1 alpha (IL1a), IL1A (gene 3552); assay: BSK_KF3CT_IL1a: BioMAP Diversity Plus: KF3CT Assay for Interleukin-1 alpha (IL1a) Biomarker Activity (AID 2283070); conditions: primary human keratinocytes with fibroblasts; actives raise or lower the signal
How it was run: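 Primary skin co-culture (keratinocytes, foreskin fibroblasts), 24 h exposure; ELISA for IL-1a; bidirectional curve fit vs DMSO.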

[10] = read-out: Vascular cell adhesion molecule 1 (VCAM1), VCAM1 (gene 7412); assay: BSK_hDFCGF_VCAM1: BioMAP Diversity Plus: hDFCGF Assay for Vascular cell adhesion molecule 1 (VCAM1) Biomarker Activity (AID 2283065); conditions: primary human foreskin fibroblasts; actives raise or lower the signal
How it was run: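 Primary human foreskin fibroblasts (hDFCGF system) were dosed with chemical and VCAM-1 was measured by ELISA 24 h later. Bidirectional curve fitting used DMSO as negative control and activity baseline.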

Measured: AC50

Cc1ccccc1N
not listed: [10]
inactive: all other assays above

CN(C)N=O
not listed: [8]
inactive: all other assays above

Oc1c(I)cc(I)cc1I
active: [1] 20 µM | [5] 11.5 µM | [6] 20 µM | [7] 23 µM | [9] 27.7 µM
inactive: [2] | [3] | [4]

CCN1CCC2(CC1)COc1cc3c(cc12)N(C(=O)c1ccc(-c2ccc(-c4nnc(C)o4)cc2C)cc1)CC3
active: [1] 6.07 µM | [2] 9.3 µM | [3] 11.2 µM | [4] 9.25 µM | [5] 9.28 µM | [6] 28.6 µM | [7] 28.4 µM | [9] 31.4 µM

C=C(C)C(=O)[O][Sn]([CH2]CCC)([CH2]CCC)[CH2]CCC
active: [1] 0.242 µM | [2] 0.344 µM | [3] 0.148 µM | [4] 0.148 µM | [5] 0.254 µM | [6] 0.354 µM | [7] 0.181 µM | [9] 0.148 µM

BrCCBr
not listed: [8] | [10]
inactive: all other assays above

C[C@@H]1C[C@@H]([C@H](O)CC2CC(=O)NC(=O)C2)C(=O)[C@@H](C)C1
active: [2] 2.49 µM | [3] 4.4 µM | [4] 3.37 µM | [5] 2.9 µM | [6] 7.24 µM | [7] 12.9 µM | [8] 11.6 µM | [9] 31.2 µM

CCCCCCCCC(=O)NCc1ccc(O)c(OC)c1
active: [5] 0.155 µM
not listed: [8] | [10]
inactive: all other assays above

CCOP(=S)(OCC)SCSP(=S)(OCC)OCC
not listed: [8] | [10]
inactive: all other assays above

CCC(C)(C)c1ccc(O)c(C(C)(C)CC)c1
active: [1] 11.3 µM | [2] 8.53 µM | [3] 8.09 µM | [4] 10.7 µM | [5] 7.87 µM | [6] 11.7 µM | [7] 9.69 µM | [9] 9.89 µM

Nc1ccc(-c2ccc(N)c(Cl)c2)cc1Cl
not listed: [8] | [10]
inactive: all other assays above

COC[C@H](C)N(C(=O)CCl)c1c(C)csc1C
not listed: [10]
inactive: all other assays above

CCOP(=S)(OCC)Oc1nc(Cl)c(Cl)cc1Cl
active: [4] 4.93 µM | [5] 13.3 µM
not listed: [10]
inactive: all other assays above

CCSC(C)CC1CC(=O)C(C(CC)=NOC/C=C/Cl)=C(O)C1 (stereo not given)
not listed: [10]
inactive: all other assays above

CCOP(=S)(OCC)Oc1ccc(S(C)=O)cc1 (stereo not given)
not listed: [10]
inactive: all other assays above

Nc1ncc([N+](=O)[O-])s1
not listed: [10]
inactive: all other assays above

CC(C)c1ccc(CO)cc1
not listed: [10]
inactive: all other assays above

C=CC(=O)OCCCCCC(C)C
not listed: [8] | [10]
inactive: all other assays above

C[C@]12CCC(=O)C[C@@H]1CC[C@@H]1[C@@H]2CC[C@]2(C)[C@@H](O)CC[C@@H]12
not listed: [10]
inactive: all other assays above

Cn1sc(Cl)cc1=O
active: [1] 30.5 µM | [2] 29.8 µM | [3] 27.9 µM | [4] 32.8 µM | [5] 35.2 µM | [6] 20 µM
inactive: [7] | [8] | [9]

COP(=S)(OC)Oc1cc(Cl)c(Cl)cc1Cl
not listed: [10]
inactive: all other assays above

O=C(Nc1ccc2[nH]ccc2c1)c1cc2cc(F)ccc2n1Cc1cccc(F)c1
active: [1] 3.36 µM | [2] 3.93 µM | [3] 4.77 µM | [4] 3.37 µM | [5] 2.69 µM | [6] 8.14 µM | [7] 7.21 µM | [9] 6.68 µM

OCc1ccco1
not listed: [8] | [10]
inactive: all other assays above

CC(=O)[O][Hg][c]1ccccc1
active: [1] 0.464 µM | [2] 0.148 µM | [3] 0.208 µM | [4] 0.148 µM | [5] 0.183 µM | [6] 0.467 µM | [7] 0.148 µM | [9] 0.707 µM

COc1cc(OC)nc(NC(=O)NS(=O)(=O)c2ncccc2C(=O)N(C)C)n1
not listed: [8] | [10]
inactive: all other assays above

CC(=O)C(Cl)C(=O)N(C)C (stereo not given)
active: [9] 13.9 µM
not listed: [8] | [10]
inactive: all other assays above

CCCCCCCCc1ccc(O)cc1
active: [1] 26.4 µM | [2] 33.3 µM | [3] 34.8 µM | [4] 31.9 µM | [5] 14 µM | [6] 31.2 µM | [7] 29.5 µM | [9] 25 µM

COC(=O)Cc1ccccc1
not listed: [8] | [10]
inactive: all other assays above

O=S(=O)(c1ccc(Cl)cc1)c1ccc(Cl)cc1
not listed: [8] | [10]
inactive: all other assays above

CC(C)(C)c1cc(O)ccc1O
active: [1] 4.07 µM | [2] 4.45 µM | [3] 4.42 µM | [4] 6.21 µM | [5] 5.24 µM | [6] 30.8 µM | [7] 30.1 µM | [9] 28.3 µM

CCOC(=O)/C=C(C)/C=C/C[C@@H](C)CCCC(C)C
active: [1] 25.1 µM | [2] 26.6 µM | [3] 33.2 µM | [4] 32.4 µM | [6] 34.5 µM | [7] 33.4 µM | [8] 33.8 µM | [9] 26.3 µM

COP(=S)(OC)Oc1c(Cl)cc(C)cc1Cl
not listed: [8] | [10]
inactive: all other assays above

O=C(O)C(F)(F)C(F)(F)C(F)(F)C(F)(F)C(F)(F)C(F)(F)F
not listed: [10]
inactive: all other assays above

CCOP(=S)(OCC)SCCS(=O)(=O)CC
not listed: [8] | [10]
inactive: all other assays above

Oc1cccc2cccnc12
active: [1] 0.564 µM | [2] 0.201 µM | [3] 0.169 µM | [4] 0.927 µM | [5] 0.331 µM | [6] 2.14 µM | [7] 2.55 µM | [9] 2.13 µM

NC(=S)Nc1ccccc1
not listed: [8] | [10]
inactive: all other assays above
